From PubChem
DRD3 agonist: agonists of human D3 dopamine receptor | D3R DiscoveRx beta-arrestin cells, luminescence, 90 min | P35462 | 410,000 compounds, 0.58% hits | max activation, % | AID 652048; in the data active = max activation above about 30%
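Cells at 1500/well, incubated overnight, then treated with pinned compounds (dopamine as control) for 90 min at 37 degrees C. DiscoveRx reagent added for 30 - 60 minutes at room temperature; luminescence read.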
LDHA block: LDHA (human) enzyme inhibition | AID 1347041 | 480,000 compounds, 0.15% hits | purified LDHA, NADH/diaphorase-resazurin fluorescence; active compounds read low | activity change, % (values are at about 110 or 230 µM) | P00338; in the data active = activity change below about -30%; inconclusive = mostly about -25% to -30%
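Human LDH5 at 2 nM final in Tris HCl pH 7.4 with 0.06 mM NADH and 0.2 mM pyruvate, reacted 5 minutes at room temperature. Remaining NADH coupled via diaphorase/resazurin; resorufin fluorescence read at 0 and 20 minutes, normalized to enzyme-free and DMSO wells.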
PI5P4K alpha inh: PI5P4K alpha (human) kinase inhibition. P48426. PI5P4Kalpha enzyme, ADP-Glo luminescence, 60 min; active compounds read low. max response, %. 330,000 compounds, 1.2% hits. AID 652105; active = max response of -50% or lower; inconclusive = between -30% and -50%; inactive = -30% or higher; also: value at the top dose of about 77 µM
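Luminescence from ADP-Glo served as readout of PI5P4Kalpha activity in a qHTS format. Reaction: enzyme, substrate, compound, ATP at 5 microM final, 60 min at RT.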
PI4K2A block: blocks human PI4K2A kinase activity; Q9BTU6; purified PI4K2A, ADP-Glo luminescence, 1 h; active compounds read low; activity change, negative = inhibition, % at 76.9 µM; 420,000 compounds, 0.13% hits; in the data active = activity change below about -50%; inconclusive = mostly about -30% to -49%
Target sequence (Q9BTU6 whole entry, looked up): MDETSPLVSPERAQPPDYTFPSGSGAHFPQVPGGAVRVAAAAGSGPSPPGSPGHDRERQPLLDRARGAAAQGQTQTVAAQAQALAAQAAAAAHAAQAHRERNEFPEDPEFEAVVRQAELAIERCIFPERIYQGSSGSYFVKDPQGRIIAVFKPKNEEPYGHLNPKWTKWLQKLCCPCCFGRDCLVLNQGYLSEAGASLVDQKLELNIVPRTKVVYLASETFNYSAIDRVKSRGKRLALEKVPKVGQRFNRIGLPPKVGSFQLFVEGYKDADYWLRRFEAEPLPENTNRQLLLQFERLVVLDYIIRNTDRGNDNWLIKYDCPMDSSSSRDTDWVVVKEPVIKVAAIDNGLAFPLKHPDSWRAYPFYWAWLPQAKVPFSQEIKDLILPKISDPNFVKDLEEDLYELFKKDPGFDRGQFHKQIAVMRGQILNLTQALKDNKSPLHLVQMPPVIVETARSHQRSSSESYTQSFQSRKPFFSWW
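PI4K2A activity was measured by ADP-Glo luminescence: enzyme (4 ug/mL stock) and phosphatidylinositol (1.2 mM stock) in Tris pH 7.5/MgCl2/EGTA/Triton X-100 buffer were reacted with ATP (300 microM stock) for one hour at ambient temperature.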
DRD3 antagonist: antagonists of human D3 dopamine receptor; P35462; D3R cells, DiscoveRx beta-arrestin luminescence, antagonist mode; active compounds read low; max response, negative = inhibition, %; 360,000 compounds, 2.5% hits; AID 652054; in the data active = max response below about -50%; inconclusive = no clear call, values can overlap the other calls
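Cells plated overnight at 1500 cells/well, then exposed to library compounds with dopamine controls for 90 minutes at 37 degrees C. DiscoveRx reagent added for 30–60 minutes at room temperature; luminescence read, quantitative HTS format.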
A number is an active result; n = inactive; u = inconclusive; x = no result shown; ! = not confirmed by another sample. The list is not random: actives were taken first. Their share in the collection is about 3.3%.

SMILES	DRD3 agonist	LDHA block	PI5P4K alpha inh	PI4K2A block	DRD3 antagonist
CN(C)CC#CCC(O)(c1ccccc1)C1CCCCC1 (stereo not given)	n	n	n	n	-55
CCN1CCN(c2cc(N3CCc4ccccc4C3)c(F)cc2[N+](=O)[O-])CC1	n	n	n	n	-78.7
COCCN1C(=O)N[C@@H](c2cccs2)C(C(C)=O)=C1C	35.3	n	n	n	n
CCC1(C)Cc2ccccc2-c2nc(NCCO)[nH]c(=O)c21 (stereo not given)	n	n	n	n	-52
CC(C)C(NC(=O)c1ccccc1I)c1ccc(F)cc1 (stereo not given)	x	n	x	x	x
O=C1NC(=S)N/C1=C/c1ccc2c(c1)OCO2	n	n	n	n	n
COc1ccccc1OCC(=O)N/N=C(\C)c1ccc2ccccc2c1	n	n	-68.5	n	n
N#Cc1c(N)sc(=S)c2c1CCCCC2	n	n	-91.2	u	n
COc1ccc(NC(=O)CN(C)CC(=O)N(C)C2(C#N)CCC(C)CC2)cc1 (stereo not given)	n	n	n	n	-50
Cc1cccc(C)c1OCCOCCN1CCN(C)CC1	n	-42.9!	n	n	u
Cc1ccc2c(-c3cc4ccccc4o3)cc(=O)oc2c1	x	n	x	x	x
COc1ccc(C2CC(=O)Oc3c(C(CCN4CCN(c5ccccc5)CC4)c4ccc(N(C)C)cc4)c(OC)cc(OC)c32)cc1 (stereo not given)	n	n	n	n	-84.1
O=C(Nc1ccc(-n2cccn2)c(F)c1)C1CCCN(C(=O)c2ccoc2)C1 (stereo not given)	x	-31	x	x	x
COc1ccc2ccccc2c1-c1c(C(=O)c2ccc(Br)cc2)[nH]c(N)c1C(=O)NC1CCCCC1	x	x	x	n	x
CCc1ccc(CNC(=O)c2ccccc2-c2ocnc2C(=O)OC)cc1	x	n	x	x	x
CCCN(CCO)Cc1ccc(Cl)c(Cl)c1	n	u	x	n	-58.7
O=C(Oc1ccccc1)c1ccc(COC(=O)c2cnccn2)cc1	n	n	n	n	-106
CC(C)C[C@H](NC1(C(=O)NC2CCCCC2)CCN(C)CC1)C(=O)NCC(c1ccccc1)c1ccccc1	x	x	x	n	x
Cc1cc(C(=O)Nc2nc3ccccc3s2)cc(S(=O)(=O)N(C)C)c1C	x	n	x	x	x
CC1CCN(S(=O)(=O)c2ccc(Oc3ccc([N+](=O)[O-])cc3)cc2)CC1	n	n	x	n	-81.1
CCCOc1ccc2cc(-c3ccccn3)c(=O)oc2c1	n	n	u	-61	n
Cc1ccc2c(Cl)cc(Cl)c(OCC(=O)N3CCCCC3)c2n1	x	n	x	x	x
O=C(O)c1ccc2c(c1Nc1ccccc1)C(=O)c1ccccc1C2=O	n	n	-54	n	-56
COc1ccc(CCC(=O)NNC(=O)Nc2cccc(Cl)c2)cc1	n	n	n	n	n
Cc1ccc(C)c(N2CCN(CC3CC=CCC3)CC2)c1 (stereo not given)	n	n	x	n	-73
SMILES	DRD3 agonist	LDHA block	PI5P4K alpha inh	PI4K2A block	DRD3 antagonist
COc1cc2c(cc1NC(=O)CSc1nc3ccccc3[nH]1)oc1ccccc12	n	n	x	n	-74.7
COCCCNCCCCOc1ccccc1-c1ccccc1	n	n	n	n	-77.6
O=C(c1ccccc1Cl)N1CCNCC1	n	n	n	n	n
O=C(O)/C=C/c1ccc([N+](=O)[O-])o1	n	n	n	n	n
Cc1coc2c(C)c3oc(=O)c(CCC(=O)N4C[C@H]5C[C@@H](C4)c4cccc(=O)n4C5)c(C)c3cc12	35	n	n	n	n
COc1cc(OCc2ccccc2)c(OC)c(OCc2ccccc2)c1	40	n	n	n	n
COC(=O)C1=C(C)N(c2ccccc2)C(=O)CC1C(=O)Nc1ccc(C(C)=O)cc1 (stereo not given)	x	n	x	x	x
O=[N+]([O-])c1ccc(N/N=C/c2sc(N3CCOCC3)nc2-c2ccccc2)c(S(=O)(=O)Nc2ccccc2Cl)c1	n	n	n	n	-53
O=C(Nc1ccc(OCCc2ccccc2)cc1)c1ccccc1	x	n	x	x	x
Cc1ccc(Cl)cc1NC(=O)c1cc2ccccc2cc1O	36	n	n	n	n
O=S(=O)(c1ccc(OCC(O)CN2CCc3ccccc3C2)cc1)N1CCOCC1 (stereo not given)	n	n	x	n	-57
O=Cc1ccc2[nH]ccc2c1	x	n	x	x	x
O=C1c2ccccc2C(=O)N1CCCCc1cn(C[C@H]2CC[C@@H]([C@@H]3CC[C@H](Cn4cc(CCCCN5C(=O)c6ccccc6C5=O)nn4)O3)O2)nn1	51	n	n	n	n
OCCC1CN(Cc2ccsc2)CCN1C1CCCC1 (stereo not given)	n	n	n	n	n
COc1cc(/C=C(\C#N)C(=O)c2ccc(O)c(O)c2)cc(I)c1O	39.8	-44.5	-84.9	n	n
COC(=O)CCC(=O)OC1(C)C(=O)C=C2C=C(C3CC3)N(C3CC3)C=C2C1=O (stereo not given)	n	n	n	u	n
CCc1ccc(C(C)NC(=O)CC23CC4CC(CC(C4)C2)C3)cc1 (stereo not given)	x	n	x	x	x
Cc1ccc(-c2nc(N3CCN(S(=O)(=O)c4ccc(F)cc4)CC3)c3ccc(Cl)cc3n2)cc1	x	n	x	x	x
CC(=O)c1c(C)[nH]c(C(=O)OCc2nnc(-c3ccc([N+](=O)[O-])cc3)o2)c1C	n	n	-59	n	n
Cc1sc2ncnc(N3CCC(C(=O)NNC(=O)COc4ccccc4F)CC3)c2c1C	34	n	n	n	n
O=C(NCCN1CCc2ccccc2C1)Nc1ccc([N+](=O)[O-])cc1	n	n	n	n	n
CCN1CCN(CCOc2cccc(Oc3ccccc3)c2)CC1	n	-32.9	n	n	n
Cc1n[nH]c(=S)n1/N=C/c1cccc(OCc2ccccc2)c1	n	n	n	n	n
Cc1ccc(NC(=O)c2ccc(Cl)c(N3C(=O)C=CC3=O)c2)cc1	n	n	-68	n	u
CC[C@]12c3[nH]c4ccc(OC)cc4c3CCN1C(=O)C(CC(=O)NCCCn1ccnc1)C[C@@H]2C(=O)N1CCN(C(=O)c2ccco2)CC1 (stereo not given in full)	n	n	n	n	n
SMILES	DRD3 agonist	LDHA block	PI5P4K alpha inh	PI4K2A block	DRD3 antagonist
CNC(=S)NNC(=O)CCc1ccccc1	x	n	x	x	x
Nc1nonc1-c1nc2ccccc2n1CC(=O)N/N=C/c1ccc(-c2cccc(C(=O)O)c2)o1	n	n	-60	n	n
CC(C)(C)n1nnnc1C(c1ccccc1)N1CCN(C/C=C/c2ccccc2)CC1 (stereo not given)	n	n	n	n	-56.8
CCCN(Cc1ccccc1)Cc1cc(=O)oc2ccc(C)cc12	x	n	x	x	x
C=CCc1ccccc1OCc1ccc(C(=O)O)cc1	x	n	x	x	x
O=C(CCC1CCCCC1)Nc1ccc2sc3ccccc3c(=O)c2c1	x	n	x	x	x
O=C(Cn1nc(Cc2cccnc2)c2ccccc2c1=O)Nc1ccc2c(c1)OCO2	n	n	n	n	n
CCCCNc1c(-c2ccc(OC)c(SC(C)CC)c2)nc2cc(C)ccn12 (stereo not given)	62.9	n	n	n	n
Cc1ccc(C)c(NC(=S)NNC(=O)C(c2ccccc2)c2ccccc2)c1	x	n	x	x	x
